Data from ChEMBL document CHEMBL3988442, “University of Dundee, Small-Polar-MMV Screening Library” (2021).
About 13,000 (27%) of roughly 48,000 compounds showed an effect of 50% or more. The list shows a part of the results.

system: Wolbachia pipientis; assay: Anti-Wolbachia Cell-Based Screen; assay type: functional; set-up: scale not given: in the data most compounds retested in dose-response had high values; conditions: 5 µM

Compared with `FC(F)Oc1ccc(CN2CCOC3(CCOCC3)C2)cc1Cl`, `CCN1CC2(CCC1=O)CCN(C(=O)C(O)c1cccc(Cl)c1)CC2` (centres undefined) is lower in “Percent Effect” value: 7.261% for the first, -4.5% for the second.

Compared with `CN(C)C(=O)N1CCN(Cc2ccc3occc3c2)[C@H]2CS(=O)(=O)C[C@H]21`, `Cc1ccsc1C(=O)NC1CCS(=O)(=O)c2ccccc21` (centres undefined) is higher in “Percent Effect” value: -2.327% for the first, 9% for the second.

Going from `COc1ccccc1CCN(C)C(=O)NC(C)c1nncn1C` (centres undefined) to `CC(C)COCC(NC(=O)CSc1nnc[nH]1)c1ccco1` (centres undefined), the “Percent Effect” value rises from 3.532% to 34.68%.

Compared with `CC(Nc1nc2c(cnn2C)c(=O)[nH]1)c1ccccn1` (centres undefined), `CCC(CNC(=O)c1ccccn1)N1CCc2ccccc2C1` (centres undefined) is higher in “Percent Effect” value: -0.01009% for the first, 2.728% for the second.

Going from `O=C(NCCCNc1ccccc1)c1scnc1Cl` to `c1ccc(NCCn2cc(C3CCCNC3)nn2)cc1` (centres undefined), the “Percent Effect” value falls from 2.651% to -6.163%.

Going from `O=C(CN1CCOC(c2ccccc2C(F)(F)F)C1)NC1CC1` (centres undefined) to `O=C1NCCCCC1NC(=O)N1CCCc2ccccc21` (centres undefined), the “Percent Effect” value falls from 8.433% to 0.9845%.

Compared with `COCCN1CCn2cc(CNC(=O)C3CCC3)nc2C1`, `COCCCNc1nc(CNC(=O)C2CCC2)cc(-c2ccco2)n1` is higher in “Percent Effect” value: -2.168% for the first, 103.2% for the second.

Going from `COCCNc1ccccc1CNC(=O)C1CCCOC1` (centres undefined) to `COCCCNc1nc(CNC(C)=O)cc(-c2ccco2)n1`, the “Percent Effect” value rises from -2.92% to 96.87%.

Going from `Cc1cc(NCc2csc(-c3ccco3)n2)ccc1C(N)=O` to `COCCN(C(=O)c1nc(-c2ccco2)sc1C)C1CC1`, the “Percent Effect” value rises from -17.43% to 4.119%.

Going from `CN1CCC(N2CCOC[C@H](OCC(=O)N(C)C)C2)CC1` to `CSCCC(=O)N1CCC(c2nccn2CCN(C)C)CC1`, the “Percent Effect” value rises from -7.154% to -6.399%.

Going from `CN(Cc1nccs1)c1nc(-c2ccccn2)nc2c1CCNCC2` to `Cl.c1cc(NCc2ccncc2)nc(C2CCCNC2)c1` (centres undefined), the “Percent Effect” value rises from -16.23% to 93.58%.

First: C[C@@H]1CN(C(=O)C2(N3CCCCC3)Cc3ccccc3C2)C[C@H](C)O1
Second: C[C@@H]1CN(C2(C(=O)N3CCCCCC3)Cc3ccccc3C2)C[C@H](C)O1
The “Percent Effect” value of the first is lower: 1.52% for the first, 10.21% for the second.

First: C[C@@H]1CN(C2(C(=O)N3CCNCC3)Cc3ccccc3C2)C[C@H](C)O1
Second: O=C(NC1CCNCC1)C1(N2CCCCC2)Cc2ccccc2C1
The “Percent Effect” value of the first is lower: 0.2637% for the first, 123.6% for the second.

Going from `O=C1NCCCC[C@@H]1NC(=O)C1(N2CCCCC2)Cc2ccccc2C1` to `O=C(NC1CCNC1)C1(N2CCCCC2)Cc2ccccc2C1` (centres undefined), the “Percent Effect” value rises from 94.83% to 108.7%.

First: CCN1CCN(C2(C(=O)NC3CCCC3)Cc3ccccc3C2)CC1
Second: O=C1NCCCCC1NC(=O)N1CCc2ccccc21 (centres undefined)
The “Percent Effect” value of the first is higher: 34.09% for the first, -9.694% for the second.

Going from `CCC(C)(C)n1nnnc1C(c1cccs1)N1CCCCC1` (centres undefined) to `CCC(C)(C)n1nnnc1C(c1cccs1)N1CCc2ccccc2C1` (centres undefined), the “Percent Effect” value falls from 117.5% to 110.2%.

Compared with `Cc1nnc(NCC(c2cccs2)N2CCCC2)c(C#N)c1C` (centres undefined), `CCn1cnnc1CNC(=O)NCC(c1cccs1)N1CCCC1` (centres undefined) is lower in “Percent Effect” value: 15.53% for the first, -4.375% for the second.

Compared with `CCC(CNC(=O)c1cncc(Br)c1)N1CCc2ccccc2C1` (centres undefined), `CCC(C)(C)n1nnnc1C(c1cccs1)N1CCc2ccccc21` (centres undefined) is higher in “Percent Effect” value: 4.86% for the first, 114.5% for the second.

Compared with `Cc1nc(CN2CCCn3cnc(COC(C)C)c3C2)cs1.O=C(O)C(F)(F)F`, `COc1ccc(F)cc1C(=O)N1CCn2c(nnc2C(F)(F)F)C1` is lower in “Percent Effect” value: 6.346% for the first, -12.82% for the second.

Going from `CCOc1ccc2c(c1)C=C(C(=O)NC(C)Cn1cccn1)CO2` (centres undefined) to `CC(CNC(=O)c1cccc(-n2cccn2)n1)Cn1ccnc1` (centres undefined), the “Percent Effect” value falls from 15.57% to -7.743%.

Compared with `CCCN(C(=O)CS(=O)(=O)c1ccccc1)c1cccc(C)c1`, `CCC[C@H]1CN(S(=O)(=O)c2ccc(Cl)cc2)C[C@@H]1NC(C)=O` is higher in “Percent Effect” value: -28.2% for the first, 12.77% for the second.

First: COCC(=O)Nc1ccc(-c2noc([C@@H]3CCCN3)n2)cn1
Second: Cl.c1cc(CNc2cnc(C3CCCN3)cn2)ccn1 (centres undefined)
The “Percent Effect” value of the first is lower: 10.12% for the first, 93.64% for the second.

Going from `Cl.FC(F)CNc1cnc(C2CCCN2)cn1` (centres undefined) to `Cl.c1cc(NCc2ccncc2)nc(C2CCCN2)c1` (centres undefined), the “Percent Effect” value falls from 111.3% to 109.1%.

Compared with `O=C(CCNc1ccc(Br)cn1)NCc1ccncc1`, `OC1CCN(Cc2ccc(CNc3ccc(Cl)cn3)cc2)CC1` is lower in “Percent Effect” value: 2.511% for the first, -3.648% for the second.

Going from `Cc1cccc(-c2c[nH]c(C3CCCN3)n2)c1.Cl.Cl` (centres undefined) to `Cc1ccc(NCCCNC(=O)NCC2CCS(=O)(=O)C2)nc1` (centres undefined), the “Percent Effect” value rises from -28.51% to 4.563%.

Going from `CCOc1cncc(N(C)CC(=O)NC)n1` to `CCC[C@@H]1CN(S(=O)(=O)c2ccc(OC)c(OC)c2)C[C@H]1NC(C)=O`, the “Percent Effect” value falls from 3.632% to -5.851%.

Compared with `CCC(CC)CNCC1(S(C)(=O)=O)CCOCC1`, `CC(=O)N[C@@H]1CN(S(=O)(=O)c2ccc(Cl)cc2)C[C@H]1O` is higher in “Percent Effect” value: -4.414% for the first, 155.9% for the second.
